Results as given in publication PMC4336329 (PLoS ONE, 2015).
The whole screen tested about 310,000 compounds, of which about 14,000 (4.5%) showed an effect of 50% or more. Effects have a minus sign here. What follows is part of a selection rich in strong results, with near analogues and random picks from the rest.

Target: human ether-à-go-go-related gene (hERG) potassium channel (human, UniProt Q12809)
Test: primary screen, population patch clamp on CHO cells stably expressing hERG; higher = less effect of the substance
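Note: peak tail current of the secondary pulse compared with the same well before compound.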

human ether-à-go-go-related gene (hERG) potassium channel, sequence (Q12809 whole entry, looked up): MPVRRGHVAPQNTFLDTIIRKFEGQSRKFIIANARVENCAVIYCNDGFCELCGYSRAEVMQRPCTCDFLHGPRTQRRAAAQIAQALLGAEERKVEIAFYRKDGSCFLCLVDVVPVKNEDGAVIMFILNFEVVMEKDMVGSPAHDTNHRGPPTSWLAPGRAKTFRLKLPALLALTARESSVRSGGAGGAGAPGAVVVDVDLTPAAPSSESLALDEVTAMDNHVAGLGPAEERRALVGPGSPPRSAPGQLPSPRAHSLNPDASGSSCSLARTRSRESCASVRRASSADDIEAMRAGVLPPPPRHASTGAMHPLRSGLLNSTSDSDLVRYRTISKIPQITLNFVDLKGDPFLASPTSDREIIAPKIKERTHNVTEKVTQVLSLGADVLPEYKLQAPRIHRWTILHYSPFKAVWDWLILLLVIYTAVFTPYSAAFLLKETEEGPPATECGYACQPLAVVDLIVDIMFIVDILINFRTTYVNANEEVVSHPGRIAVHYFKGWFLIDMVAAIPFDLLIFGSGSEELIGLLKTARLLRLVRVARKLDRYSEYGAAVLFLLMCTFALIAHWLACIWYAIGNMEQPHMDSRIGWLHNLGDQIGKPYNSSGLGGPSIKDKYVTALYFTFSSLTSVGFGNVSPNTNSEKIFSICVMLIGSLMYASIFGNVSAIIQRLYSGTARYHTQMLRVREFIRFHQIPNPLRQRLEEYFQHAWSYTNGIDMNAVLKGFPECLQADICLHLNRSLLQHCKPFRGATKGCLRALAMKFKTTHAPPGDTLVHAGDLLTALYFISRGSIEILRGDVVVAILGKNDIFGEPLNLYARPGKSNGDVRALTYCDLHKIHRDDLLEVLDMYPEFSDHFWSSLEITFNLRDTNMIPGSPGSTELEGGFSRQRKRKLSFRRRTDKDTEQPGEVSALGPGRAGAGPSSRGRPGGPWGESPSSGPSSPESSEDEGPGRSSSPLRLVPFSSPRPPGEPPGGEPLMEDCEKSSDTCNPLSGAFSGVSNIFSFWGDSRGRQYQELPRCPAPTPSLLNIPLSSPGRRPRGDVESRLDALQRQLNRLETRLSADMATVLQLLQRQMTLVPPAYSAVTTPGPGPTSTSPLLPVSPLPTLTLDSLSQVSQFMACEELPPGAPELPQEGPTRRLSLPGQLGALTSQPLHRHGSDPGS

Row | SMILES | hERG current change (%, negative = inhibition) at 10uM
1 | CC1CCN(CCC(=O)Nc2ccccc2)CC1 | -10.1%
2 | O=C1CC(=Nc2ccccc2)NN1c1ccccc1 | 23.1%
3 | Cc1ccc(O)c(Nc2c3ccccc3nc3ccccc23)c1 | -52.8%
4 | CC1CCCN(CC(O)COc2ccc3c(c2)OCO3)C1.Cl (centres unmarked) | -15.1%
5 | O=C(NCCCc1ccccc1)C1CCC(=O)N(CCc2ccc(Cl)cc2)C1 (centres unmarked) | -79.8%
6 | O=C(c1ccco1)N1N=C(c2ccco2)CC1c1ccc(Cl)cc1Cl (centres unmarked) | 11.9%
7 | CCN(CC)CCOC(=O)/C=C/c1ccccc1.Cl | -12.4%
8 | C=CCN(C(=O)CSc1nc2c(sc3ccccc32)c(=O)n1CCN(CC)CC)c1ccccc1 | -77.4%
9 | O=C(C1=C(O)C(=O)N(CCN2CCOCC2)C1c1ccc(Cl)cc1)c1cc2ccccc2o1 (centres unmarked) | 10.3%
10 | O=C(N/N=C/c1cc([N+](=O)[O-])c(N2CCOCC2)cc1N1CCOCC1)c1cccnc1 | -22.4%
11 | CSc1cccc(CN2CCC(CCC(=O)NC3CC3)CC2)c1 | -62.6%
12 | Cc1ccc(S(=O)(=O)N2CCOC2CNC(=O)C(=O)NCCc2ccccc2)cc1 (centres unmarked) | -25.6%
13 | CNC(=S)N/N=C(\C)c1ccc2c(c1)OCCO2 | 9.21%
14 | C/C=C/c1ccc(OCCn2nnc3ccccc32)c(OC)c1 | -2.9%
15 | CCN(CC(=O)NCc1ccc(F)cc1)C(=O)C1CCN(C(=O)Nc2ccccc2)CC1 | -7.79%
16 | CCCCNCCCOc1cc(Cl)ccc1Cl.O=C(O)C(=O)O | -54.3%
17 | CCN(CC(=O)Nc1c(F)cccc1F)C(=O)CCC(=O)c1ccc(F)cc1 | -12.1%
18 | CCOc1ccc(CN(C)CC(O)COC(c2ccc(OC)cc2)c2ccc(OC)cc2)cc1 (centres unmarked) | -77.4%
19 | Cn1cc(P(=S)(N2CCOCC2)N2CCOCC2)cc1P(=O)(N1CCOCC1)N1CCOCC1 | 7.36%
20 | C/C(=N\NC(=O)CCC(=O)Nc1ccc(C)c(C)c1)C1CC1 | 10.7%
21 | Cc1nc2ccccn2c1C(=O)NC1CCCCC1 | 1.83%
22 | CCn1nc(C)cc1C(=O)NC1CCCc2c1cnn2-c1cc(F)cc(F)c1 (centres unmarked) | -5.58%

Row | SMILES | hERG current change (%, negative = inhibition) at 10uM
23 | CN(C)S(=O)(=O)c1ccc(C(=O)N2CCN=C2SCc2ccccc2)cc1 | 20.9%
24 | CSCCC(NS(=O)(=O)c1ccccc1)C(=O)OCc1nc2ccsc2c(=O)[nH]1 (centres unmarked) | 2.87%
25 | CSc1ccc(/C=C/C(=O)NC(=O)c2ccccc2O)cc1 | 11.3%
26 | CC12CCC(=O)N1C(C(=O)OCc1c(Cl)cccc1Cl)CS2 (centres unmarked) | -4.54%
27 | COc1ccc(C(C)=O)cc1CN1C(=O)C(C)N(c2ccc(C)cc2)C1=O (centres unmarked) | -25.4%
28 | COc1ccccc1OCC(=O)Nc1cccc(-c2nc3ccccc3o2)c1 | 0.23%
29 | COc1ccc(CN2C3CCCC2CC(NC(=O)/C=C/c2ccccc2)C3)cc1 (centres unmarked) | -88%
30 | O=S(=O)(NC(=NC1CCCCC1)c1ccccc1F)c1ccccc1 | 10.4%
31 | COc1ccc2ncn(-c3ccccc3)c2c1 | -7.39%
32 | CCn1c(SCC(=O)NC2CCCCC2)nnc1-c1cc2cccc(OC)c2o1 | -26%
33 | O=C(NC1CCCC1)C(c1ccncc1)N(C(=O)c1ccco1)c1ccccc1 (centres unmarked) | -5.61%
34 | O=C(CN1C(=O)NC(Cc2ccccc2)C1=O)Nc1ccccc1 (centres unmarked) | 6.7%
35 | CCC1CCCCN1CCCNC(=O)c1ccc(/C=C2/Sc3ccccc3NC2=O)cc1 (centres unmarked) | -76.9%
36 | CC(C)(C)CN1CCN(Cc2cccnc2)CC1CCO (centres unmarked) | 13.6%
37 | CN1CCN(C(CNC(=O)C(=O)Nc2ccc3c(c2)OCCO3)c2ccc(F)cc2)CC1 (centres unmarked) | -46.2%
38 | COc1ccc(/C=N/n2cncn2)cc1Cn1cc([N+](=O)[O-])cn1 | -32.1%
39 | O=[N+]([O-])c1cc(S(=O)(=O)Nc2cccc(C(F)(F)F)c2)ccc1-n1nnc2ccccc21 | 0.81%
40 | Cc1nc(C(C)NC(=O)CCc2nnc(-c3ccsc3)o2)cs1 (centres unmarked) | 15.8%
41 | CC(=O)N1CCC2(CC1)C/C(=N\NC(=S)Nc1ccc(C)cc1)c1cc(O)ccc1O2 | -70.8%
42 | CCOP(=O)(OCC)C(NC(=O)Nc1cccc(Cl)c1)C(N)=O (centres unmarked) | 8.47%
43 | CCOc1ccc(C(NC(=O)CC)c2c(O)ccc3ccccc23)cc1 (centres unmarked) | -7.96%
44 | COc1cc(NC(=O)c2ccc3c(c2)OCO3)ccc1NC(=O)c1ccco1 | 10.4%

Row | SMILES | hERG current change (%, negative = inhibition) at 10uM
45 | N#Cc1nc(-c2ccc(F)cc2)oc1N1CCCCC1 | 8.29%
46 | CCN1CC(CN(C)Cc2cn(-c3ccc(C)cc3)nc2-c2ccc(F)cc2)CC1=O (centres unmarked) | -35.1%
47 | Cc1ccc(C(=O)OCC(=O)Nc2ccc(C(N)=O)cc2)s1 | 10.1%
48 | Cc1[nH]c2ccccc2c1/C=N/n1cnnc1 | 10.2%
49 | CC(=O)Nc1cccc(NC(=O)CSc2nnc(Cc3cccn3C)n2-c2ccc(C)cc2)c1 | -11.9%
50 | O=c1nc2ccccc2c2n1CC(CN1CCN(C(c3ccccc3)c3ccccc3)CC1)N2 (centres unmarked) | -81.4%
51 | c1ccc(-c2noc(-c3ccccc3-c3ccccc3)n2)cc1 | 5.26%
52 | CCCCCn1c(CCNC(=O)c2cccs2)nc2ccccc21 | -52.5%
53 | Cc1ccc(S(=O)(=O)N2CCN(CC(=O)N/N=C\c3ccncc3)CC2)cc1 | -66.8%
54 | O=C(Nc1ccccc1C(=O)NC1CC1)c1ccccc1 | 12.9%
55 | COc1ccc(C2/C=C\CN(CC3CC3)CC(=O)N2Cc2ccc(F)cc2)cc1 (centres unmarked) | -21%
56 | COc1ccc(C(=O)N2CCN(Cc3ccccc3[N+](=O)[O-])CC2)cc1.O=C(O)C(=O)O | -58.9%
57 | Cn1c(=O)c2[nH]c(N=Nc3ccc(N)cc3N)nc2n(C)c1=O | 28.7%
58 | O=C(CSc1ncn[nH]1)Nc1nc(-c2ccccc2)ns1 | -7.44%
59 | CCc1c(C)nc2ncnn2c1N1CCC(C(=O)Nc2cccc(C(C)=O)c2)CC1 | -22.6%
60 | CCOc1ncccc1C(=O)OCc1ccc(Cl)cc1 | -20%
61 | C1CCCCCC2(CCCCC1)OCC(CN1CCOCC1)O2 (centres unmarked) | -20.5%
62 | CCOC(=O)Cc1csc(NC(=O)c2cccc(Cl)c2)n1 | -13%
63 | CC(C(=O)NCCN1CCOCC1)c1ccc([N+](=O)[O-])cc1 (centres unmarked) | 16.7%
64 | O=C(CCn1nc(-c2ccc(Cl)cc2)ccc1=O)N1CCOCC1 | -36.9%
65 | C/C(=N/NC(=O)CC(=O)N/N=C(\C)c1ccc([N+](=O)[O-])cc1)c1ccc([N+](=O)[O-])cc1 | -28.8%
66 | O=C(NCc1ccccc1)c1ccc2c(=O)n(CC3CCCO3)c(=S)[nH]c2c1 (centres unmarked) | -2.39%

Row | SMILES | hERG current change (%, negative = inhibition) at 10uM
67 | COCCCN1CC(=O)N2C(c3ccccc3)c3[nH]c4ccccc4c3C[C@H]2C1=O (some centres unmarked) | -11.3%
68 | CC(=O)N1CCN(S(=O)(=O)c2cccc(C(=O)N(Cc3ccccc3)c3ccc(C)cc3)c2)CC1 | -61.2%
69 | O=C1c2ccccc2C(=O)N1CC(O)COc1ccc(Br)cc1 (centres unmarked) | -1.51%
70 | CCOC(=O)C1(Cc2cccc(OC)c2)CCN(Cc2ccccc2)CC1 | -40.3%
71 | N#Cc1ccccc1S(=O)(=O)N1CCN(CC(=O)Nc2ccccc2C(=O)NC2CC2)CC1 | -66.5%
72 | CCOC(=O)C(=O)Nc1nnc(SCc2ccc(F)cc2)s1 | 1.7%
73 | Brc1ccc(C=Nc2ccc(Nc3ccccc3)cc2)s1 | 9.59%
74 | OCCCNc1nccc(-c2cc(Nc3cccc(Cl)c3)ncn2)n1 | 9.69%
75 | Cc1cc(=O)[nH]c2nnnn12 | 4.44%
76 | CCC1(c2ccccc2)NC(=S)N(c2ccc(C)cc2)N1 (centres unmarked) | 22%
77 | O=C(CNC(=O)c1ccc(F)cc1)N/N=C/c1cn[nH]c1-c1ccccc1 | -18.1%
78 | Cc1cccc(C(=O)Nc2nnc(Cc3c[nH]c4ccccc34)s2)c1 | 12.7%
79 | COc1ccc(NP(=O)(Oc2ccc(Cl)cc2)Oc2ccc(Cl)cc2)cc1OC | -16.6%
80 | O=C(NC1CCCN(C2Cc3ccccc3C2)C1)c1ccc(F)cc1Cl (centres unmarked) | -71.1%
81 | Cc1c(C)n(CC(O)CNc2ccccc2)c2ccccc12.O=C(O)C(=O)O (centres unmarked) | 23.1%
82 | COc1ccc(OCCOC(=O)C(C)NS(=O)(=O)c2ccc(NC(C)=O)cc2)cc1 (centres unmarked) | -7.73%
83 | CC(=O)n1cc(/C=C2/N=C(c3ccccc3)OC2=O)c2ccccc21 | 7.37%
84 | O=[N+]([O-])c1ccc(Sc2ccc(F)cc2)nc1 | 11.2%
85 | Cc1cc(C(=O)N2CCN(c3ncccn3)CC2)sc1-c1ccccc1 | -3.34%
86 | CC(=O)N1N=C(c2cccs2)CC1c1cccs1 (centres unmarked) | 5.99%
